From PubChem BioAssay (Tox21)
Several values for one entry are separate records, joined by “and”; a condition that tells them apart may be missing. Equal values may be shown once. Inconclusive results are not listed. Unmarked numbers belong to inactive results. Activity calls are given as the source filed them. Calls follow the shape of the full dose curve.

Assay: qHTS assay to identify small molecule antagonists of the sonic hedgehog signaling (Shh) pathway (AID 1259369); also: nearly all actives have a fitted effect of over 45% in size
Conditions: NIH/3T3 Gli1-Luc reporter, Shh antagonist, luminescence 24 h; series mostly up to 42.5 µM; activity change, negative = inhibition: at the top concentration
Description: U.S. Tox21 Program National Center for Advancing Translational Sciences [NCATS] NIH Chemical Genomics Center [NCGC] U.S. Environmental Protection Agency [EPA] National Institutes of Environmental Health Sciences [NIEHS] National Toxicology Program [NTP] U.S. Food and Drug Administration [FDA] Tox21 Assay Overview: The sonic hedgehog (Shh) pathway is essential for normal embryonic development. Dysregulation of the Shh pathway can cause severe developmental defects in organs. Therefore chemicals that interfere with the pathway are potential developmental toxicants. A cell line designated 3T3Gli1-Luc (DMB/OARSA/CFSAN/FDA, Laurel, MD), a NIH/3T3 derived clone containing stably integrated Gli1-Luc reporter is used to detect chemical interference of the Shh pathway, by changes in the expression of the firefly Luc gene under the control of the Gli1 transcriptional response element. This cell line was used to screen Tox21 libraries for identifying and prioritizing the potential developmental toxicants that interfere Shh pathway. Conditioned medium-stimulated mode was used to screen for chemicals inhibiting Shh signaling.
Tox21 Assay Protocol Summary: 3T3 Gli1-Luc cells were dispensed at 2,000 per well in 5uL of culture medium into white solid bottom 1536-well plates (Greiner Bio-One, Monroe, NC) using a Multidrop Combi (Thermo Scientific, Waltham, MA) dispenser. The assay plates were incubated at 37 C and 5% CO2 for 4hr, and then 23nL of compounds dissolved in DMSO and positive control were transferred using a Pintool station (Wako, San Diego, CA). The compound transfer was followed by the addition of 1ul conditioned medium or assay buffer using two separate tips of Flying Reagent Dispenser (FRD, Aurora Discovery, San Diego, CA). The assay plates were incubated at 37C and 5% CO2 for 24hr. For luciferase read, 4uL of Amplite Luciferase reporter gene assay reagent (AAT Bioquest, Inc. Sunnyvale, CA) was added to each well of the assay plates using FRD and incubated at room temperature for 30min. The luminescence signal was measured using a ViewLux plate reader (Perkin Elmer, Shelton, CT).
% is scaled to controls: 0 for no effect and ±100 for the full control effect; potency is read from the fitted curve at half-maximal effect.

| SMILES | activity change, negative = inhibition | Potency |
| --- | --- | --- |
| OCCOc1ccc(OCCO)cc1 | 25.8% [at 92.4 µM] | – |
| O=c1cc(CO)occ1O | 15.8% | – |
| CCCCNC(=O)NCCCC | 0.317% [at 92.4 µM] | – |
| Cc1ccc(C#N)cc1 | 63.5% [at 92.4 µM] | – |
| Cc1cnc(NS(=O)(=O)c2ccc(N)cc2)nc1 | 0.977% | – |
| C=CCCCCCCCCC=O | -7.14% [at 92.4 µM] | – |
| CC(=O)OCC(=O)[C@@]1(O)CC[C@H]2[C@@H]3CCC4=CC(=O)CC[C@]4(C)[C@H]3C(=O)C[C@@]21C | 7.01% | – |
| CC(=O)Nc1ccc(S(N)(=O)=O)cc1 | 0% [at 92.4 µM] | – |
| CC1=CC(C)C(C=O)CC1 (stereo not given) | 13.3% [at 92.4 µM] | – |
| NC(CSCC(=O)O)C(=O)O (stereo not given) | 4.45% | – |
| NS(=O)(=O)c1cc2c(cc1Cl)NC(C1CC3C=CC1C3)NS2(=O)=O (stereo not given) | 3.8% | – |
| CC(NC(CCc1ccccc1)C(=O)O)C(=O)N1C(=O)N(C)CC1C(=O)O (stereo not given) | -4.47% | – |
| CC1(C)C(O)C(C)(C)C1O (stereo not given) | 0% [at 92.4 µM] | – |
| CN(C)CCCNCCCN(C)C | 23.5% [at 92.4 µM] | – |
| COC(=O)C1=C(C)NC(C)=C(C(=O)OC)C1c1ccccc1[N+](=O)[O-] | – | 6.12 µM (active) and 6.68 µM (active) |
| CCCCOCCOCCOCc1cc2c(cc1CCC)OCO2 | – | 1.39 µM (active) and 2.66 µM (active) |
| COC(=O)[C@@H](N)Cc1ccc(O)c(O)c1 | -17.7% | – |
| CCOC(=O)c1c(C)n(C)c2ccc(O)cc12 | 1.74% | – |
| CC1(C)CO[C@@H](CC(=O)O)CN1 | 23.4% | – |
| Nc1nc2c(ncn2COC(CO)CO)c(=O)[nH]1 | 19.6% | – |

| SMILES | activity change, negative = inhibition | Potency |
| --- | --- | --- |
| O=C(CCCN1CCC(O)(c2cccc(C(F)(F)F)c2)CC1)c1ccc(F)cc1 | 6.65% | – |
| CCCC(=O)O[C@]1(C(=O)CO)CC[C@H]2[C@@H]3CCC4=CC(=O)CC[C@]4(C)[C@H]3[C@@H](O)C[C@@]21C | -1.09% | – |
| O=C1NC(=O)[C@@]2(CCOc3ccc(F)cc32)N1 | 20.5% | – |
| CCOC(=O)c1ccc(C)cc1 | 1.02% [at 92.4 µM] | – |
| COC(C)(C)CCCC(C)CC=O (stereo not given) | 0% [at 92.4 µM] | – |
| CC[N+](C)(C)c1cccc(O)c1 | 30% | – |
| CCc1nccnc1CC | 0% [at 19 µM] | – |
| CCc1cccc2c(CCO)c[nH]c12 | 25.3% | – |
| CCOC(=O)CCC(C)=O | 14.5% [at 92.4 µM] | – |
| CCSC(=O)N(CC(C)C)CC(C)C | 19.9% [at 92.4 µM] | – |
| Cc1c(O)cccc1O | – | 14 µM (active) |
| CN(C(=O)c1c(O)c2ccccc2n(C)c1=O)c1ccccc1 | 17.1% | – |
| CCCCC(CC)COC(=O)c1ccccc1O (stereo not given) | 11.6% | – |
| O=C(O)CCCl | 12.2% [at 92.4 µM] | – |
| CCOC(=O)c1cccc(N)c1 | 8.85% | – |
| Cc1cccc(C)c1NC(=O)C(C)N (stereo not given) | 3.49% | – |
| NCCc1cnc[nH]1 | 12.9% | – |
| COCCc1ccc(OCC(O)CNC(C)C)cc1 (stereo not given) | – | inactive |
| CC/C=C\CC/C=C/CO | 5.12% [at 92.4 µM] | – |
| Cc1c(NC(C)C)c(=O)n(-c2ccccc2)n1C | 9.15% | – |
